This is an account of results in PubChem BioAssay (NCI).

This is part of a sample that, as a whole, favours compounds with a hit. Of some 83,000 tested, about 20% had one in any assay.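 A percent growth of 40 corresponds to 60% growth inhibition; 0 means no net growth; -100 means all cells died. Active threshold: below 10.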 Values without a mark were called inactive. The source made the active and inactive calls.

Test systems include SK-MEL-2 melanoma; EKVX NSCLC; SN12C renal; UO-31 renal; TK-10 renal; ACHN renal; A498 renal; CCRF-CEM leukemia; MOLT-4 leukemia; CAKI-1 renal.
What all share (assay): NCI-60 one-dose screen, 48 h (100 = growth as untreated, 0 = no growth, -100 = all killed)
What all share (conditions): 10 µM unless noted

Take `Cn1ncc2c(Sc3ccc(Cl)cc3)ncnc21`: the growth with SK-MEL-2 melanoma is -13.3% (active); with EKVX NSCLC it was 90.2%; in the assay with SN12C renal, 90.1%; in the assay on UO-31 renal, 71%; in the assay on TK-10 renal, 82.7%; with ACHN renal, 95.1%. The growth in the assay on A498 renal is 86.3%; in the assay on CCRF-CEM leukemia it was 95.3%; with MOLT-4 leukemia, 95.8%.
As to `OCc1ncc(-c2ccccc2)s1`, the growth was 113% in the assay on SK-MEL-2 melanoma; 87.8% in the assay on EKVX NSCLC; 121% in the assay on SN12C renal; 97.9% with UO-31 renal; 110% in the assay on TK-10 renal; 81.8% with CAKI-1 renal. Also, the growth in the assay with A498 renal was 116%; with CCRF-CEM leukemia it was 90.6%; with MOLT-4 leukemia it was 110%.
`C/C=C(\C)C(C(=O)NC1CCCCC1)N(C(=O)C1CCc2cc(F)ccc2O1)c1ccc(Cl)cc1` (stereo unspecified): the growth in the assay on SK-MEL-2 melanoma was 103%; in the assay on EKVX NSCLC, 94.2%; in the assay with SN12C renal, 106%; with UO-31 renal, 92.6%; in the assay on TK-10 renal it was 96.2%; in the assay with ACHN renal, 115%. Besides, the growth is 101% with CCRF-CEM leukemia and 95.4% in the assay with MOLT-4 leukemia.
Take `CC1=NC2=CC=CC3=NC(C(Cl)(Cl)Cl)=NC(=N1)N23`: the growth is 86.6% in the assay with SK-MEL-2 melanoma; 76.1% with EKVX NSCLC; 86.7% in the assay on SN12C renal; 63% with UO-31 renal; 112% in the assay on TK-10 renal; 61% in the assay with ACHN renal. For the same molecule, the growth in the assay with CCRF-CEM leukemia is 70.1%; with MOLT-4 leukemia, 4.18% (active).
Consider `COc1ccc(NC(=O)CSc2nc(-c3ccc(OC)c(OC)c3)cc(-c3cc(OC)c(OC)c(OC)c3)n2)cc1`, for which the growth was 89% with SK-MEL-2 melanoma; 108% in the assay with EKVX NSCLC; 93.9% with SN12C renal; 35.4% in the assay with UO-31 renal; 96.8% in the assay with TK-10 renal; 83.8% in the assay with CAKI-1 renal. Moreover, the growth in the assay on A498 renal is 99.8%; with CCRF-CEM leukemia it was 101%; in the assay with MOLT-4 leukemia, 84.8%.
For `Cc1cc(N)n(S(=O)(=O)c2oc(-c3ccccc3)nc2C#N)n1`, the growth is 89.7% in the assay with SK-MEL-2 melanoma; 84.7% in the assay on EKVX NSCLC; 83.9% in the assay with SN12C renal; 80.6% with UO-31 renal; 99.1% with TK-10 renal; 5.25% (active) in the assay with ACHN renal. Also, the growth in the assay on CCRF-CEM leukemia is 7.83% (active); with MOLT-4 leukemia it was 0.904% (active).
For `COc1ccc(-c2c(-c3cc(OC)c4c(c3)OCO4)noc2N)cc1`, the growth in the assay on SK-MEL-2 melanoma is 53.4%; in the assay on EKVX NSCLC it was 44.6%; with SN12C renal, 22.9%; with UO-31 renal, 36.1%; with TK-10 renal it was 54.8%; with CAKI-1 renal it was 38.7%. The figures for the growth in the assay on A498 renal, with CCRF-CEM leukemia and in the assay with MOLT-4 leukemia were 23.6%, 14.1% and 4.69% (active), respectively.
For `C=C(C)[C@@H]1C[C@H](O)Cc2cc(F)ccc2N1`, the growth in the assay on SK-MEL-2 melanoma is 76.8%; in the assay with EKVX NSCLC, 87.3%; with SN12C renal it was 93.8%; with UO-31 renal, 75.5%; with TK-10 renal, 92.3%; in the assay with ACHN renal it was 94.4%. In addition, the growth with A498 renal was 111%; with CCRF-CEM leukemia, -62.7% (active); in the assay on MOLT-4 leukemia it was -28.3% (active).
Regarding `Clc1cc2c(nn1)Nc1ccccc1S2`, the growth in the assay on SK-MEL-2 melanoma is -4.79% (active); with EKVX NSCLC, 52.3%; in the assay with SN12C renal it was 97.1%; with UO-31 renal it was 106%; in the assay on TK-10 renal, 129%; in the assay on ACHN renal, 99.1%. Moreover, the growth is 89.1% with A498 renal, 93.7% with CCRF-CEM leukemia and 96.3% with MOLT-4 leukemia.
`COc1ccc2c(c1)cn1c3ccc(OC)cc3[nH]c(=O)c21`: the growth is -50.3% (active) with SK-MEL-2 melanoma; 48.5% in the assay with EKVX NSCLC; -11.8% (active) in the assay with SN12C renal; -74.8% (active) with UO-31 renal; -89.6% (active) in the assay with TK-10 renal; -98.3% (active) in the assay on ACHN renal. Moreover, the results for the growth in the assay with A498 renal, in the assay with CCRF-CEM leukemia and with MOLT-4 leukemia were 41.2%, -64.8% (active) and -41.6% (active), respectively.
As to `COc1ccc2c(c1)NC1=C(C(=O)OC1)C2c1cc(OC)c2c(c1)OCO2` (stereo unspecified), the growth is 54.6% in the assay on SK-MEL-2 melanoma; 52.2% in the assay with EKVX NSCLC; 26.4% in the assay on SN12C renal; 57.5% in the assay with UO-31 renal; 58.3% with TK-10 renal; 43.4% in the assay on CAKI-1 renal. Further, the growth is 18.5% in the assay on A498 renal, 10.1% in the assay on CCRF-CEM leukemia and 11.6% in the assay with MOLT-4 leukemia.
Consider `CCOc1cc2c(Cl)ncnc2c(OCC)c1OCC`, for which the growth in the assay on SK-MEL-2 melanoma is 52.2%; in the assay on EKVX NSCLC, 88.4%; in the assay on SN12C renal, 94%; with UO-31 renal it was -17.7% (active); with TK-10 renal, 105%; with ACHN renal it was 60.1%. Further, the growth with A498 renal was 91.1%; with CCRF-CEM leukemia it was 11.2%; with MOLT-4 leukemia it was 21.7%.
Regarding `COc1cccc(CC(C)=C(c2ccc(OCCN(C)C)cc2)c2ccc(OCCN(C)C)cc2)c1`, the growth was 14% with SK-MEL-2 melanoma; 62% in the assay with EKVX NSCLC; -12.2% (active) in the assay with SN12C renal; -91.3% (active) in the assay with UO-31 renal; -15.2% (active) with TK-10 renal; -82.4% (active) in the assay with ACHN renal. Besides, the growth in the assay on CCRF-CEM leukemia is -19.5% (active); with MOLT-4 leukemia, -25.5% (active).
For `CCCCCCCC/C=C/CCCCCCCC1=NC(C)(C)CN1C(C)(C)CO`, the growth in the assay on SK-MEL-2 melanoma is 51.3%; in the assay on EKVX NSCLC, 66.2%; with SN12C renal, 48.7%; in the assay with UO-31 renal, 44.5%; with TK-10 renal, 62.1%; in the assay on ACHN renal, 21.6%. For the same molecule, the growth with A498 renal was 88.8%; in the assay with CCRF-CEM leukemia, 3.32% (active); with MOLT-4 leukemia it was -22.6% (active).
Take `CCN(CC)CCCC(C)Nc1c2ccc(Cl)cc2nc2cc(OC)c(OC)cc12` (stereo unspecified): the growth in the assay with SK-MEL-2 melanoma was 48%; with EKVX NSCLC it was 53.7%; in the assay on SN12C renal it was 34.3%; in the assay on UO-31 renal, -41% (active); in the assay on TK-10 renal it was 2.47% (active); in the assay on ACHN renal, -76.2% (active). Also, the growth in the assay with A498 renal is 54.6%; in the assay with CCRF-CEM leukemia, 15.5%; in the assay on MOLT-4 leukemia, -8.8% (active).
